PubChem BioAssay (EPA / NIEHS)
Values joined by “and” are separate entries in the source; they are usually repeats but may differ in a detail not shown here. Identical values can stand only once. Where a structure was tested more than once in an assay, its records may differ in their call. Active and inactive are the calls of the source. Rule for the calls: active = hit-call score of the fitted dose curve at least 0.9, where 1 is the maximum; inactive = score below 0.9.

How the values were obtained:
[1] = molecular target: CCAAT/enhancer-binding protein beta (Homo sapiens) (UniProt P17676); assay: ATG_C_EBP_CIS: Attagene CIS-FACTORIAL HepG2 Assay for human CCAAT/Enhancer Binding Protein (C/EBP) beta (AID 2282927); conditions: HepG2 Attagene cis-factorial transcription factor reporter; actives raise or lower the signal
Sequence of CCAAT/enhancer-binding protein beta (Homo sapiens) (P17676 whole entry, looked up, the tested form may be a part): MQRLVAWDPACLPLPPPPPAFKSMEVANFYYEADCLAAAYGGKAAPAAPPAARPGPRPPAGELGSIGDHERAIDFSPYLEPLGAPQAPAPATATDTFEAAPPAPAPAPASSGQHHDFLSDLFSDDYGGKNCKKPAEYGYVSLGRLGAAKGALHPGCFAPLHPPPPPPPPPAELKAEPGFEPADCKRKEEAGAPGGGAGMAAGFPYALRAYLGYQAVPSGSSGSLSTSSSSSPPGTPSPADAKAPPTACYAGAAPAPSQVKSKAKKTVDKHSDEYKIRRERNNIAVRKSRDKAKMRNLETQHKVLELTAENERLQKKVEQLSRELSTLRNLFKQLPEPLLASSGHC
Method in brief: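 Endogenous C/EBPb-driven reporter transcripts measured in transfected human HepG2 cells at 24 h via RT-PCR and capillary electrophoresis of labelled fragments. Activity fitted in both directions relative to DMSO baseline.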

[2] = ATG_CMV_CIS: Attagene CIS-FACTORIAL HepG2 Assay for human CMV (Internal Marker) (AID 2282928); conditions: HepG2 CMV promoter reporter, transcription factor profiling; actives raise or lower the signal;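 note: endpoint acts as a background internal control marker rather than a target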
Method in brief: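 Cell system: HepG2, transiently transfected multiple reporter units under cis promoters. Exposure: 24 h. Detection: RT-PCR, FAM labeling, HpaI digestion, capillary electrophoresis. Analysis: bidirectional, DMSO baseline.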

[3] = ATG_DR4_LXR_CIS: Attagene CIS-FACTORIAL HepG2 Assay for human Liver X Receptor (LXR), DR4 submotif (AID 2282929); conditions: HepG2 Attagene DR4 cis-reporter, mRNA transcription; actives raise or lower the signal
Method in brief: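 Endogenous factor activity at a DR4 cis-element is read as reporter mRNA in transiently transfected HepG2 cells. Exposure lasts 24 h; transcripts are amplified, fluorescently labelled and sized by capillary electrophoresis, with DMSO as baseline.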

[4] = molecular target: Aryl hydrocarbon receptor (Homo sapiens) (UniProt P35869); assay: ATG_Ahr_CIS: Attagene CIS-FACTORIAL HepG2 Assay for human Aryl Hydrocarbon Receptor (Ahr) (AID 2282930); conditions: HepG2 AhR cis-factorial reporter transcription; actives raise or lower the signal
Sequence of Aryl hydrocarbon receptor (Homo sapiens) (P35869 whole entry, looked up): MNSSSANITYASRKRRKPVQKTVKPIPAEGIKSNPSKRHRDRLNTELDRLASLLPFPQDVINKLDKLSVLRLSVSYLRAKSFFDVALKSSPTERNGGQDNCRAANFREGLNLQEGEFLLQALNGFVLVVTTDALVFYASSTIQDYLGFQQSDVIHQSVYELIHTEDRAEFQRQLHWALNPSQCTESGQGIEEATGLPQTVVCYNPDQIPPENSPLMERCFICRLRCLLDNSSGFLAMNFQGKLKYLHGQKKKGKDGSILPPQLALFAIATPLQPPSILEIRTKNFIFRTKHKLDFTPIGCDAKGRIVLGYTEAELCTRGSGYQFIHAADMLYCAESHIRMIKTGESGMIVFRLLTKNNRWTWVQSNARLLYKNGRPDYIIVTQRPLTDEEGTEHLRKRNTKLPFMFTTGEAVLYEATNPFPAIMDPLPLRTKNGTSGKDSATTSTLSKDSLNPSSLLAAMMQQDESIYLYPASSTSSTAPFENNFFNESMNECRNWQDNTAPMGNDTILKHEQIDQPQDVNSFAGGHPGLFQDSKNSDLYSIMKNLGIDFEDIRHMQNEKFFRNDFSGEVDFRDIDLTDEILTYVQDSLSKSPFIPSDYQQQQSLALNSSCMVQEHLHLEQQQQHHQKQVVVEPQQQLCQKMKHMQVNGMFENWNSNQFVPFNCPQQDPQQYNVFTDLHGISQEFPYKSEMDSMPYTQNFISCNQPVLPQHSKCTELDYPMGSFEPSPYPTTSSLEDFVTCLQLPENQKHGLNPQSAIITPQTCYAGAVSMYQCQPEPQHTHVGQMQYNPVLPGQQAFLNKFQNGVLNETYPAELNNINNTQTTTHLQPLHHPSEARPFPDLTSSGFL
Method in brief: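 Reporter mRNA levels, quantified by RT-PCR and fluorescent capillary electrophoresis, reflect endogenous AhR transcriptional activity in HepG2 cells carrying transfected cis-promoter reporter constructs. Readout at 24 h post-dose; gain or loss fitted against DMSO baseline.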

[5] = ATG_AP_1_CIS: Attagene CIS-FACTORIAL HepG2 Assay for human Activator Protein 1 (AP-1) (AID 2282931); conditions: HepG2 Attagene cis-factorial AP-1 reporter mRNA; actives raise or lower the signal
Method in brief: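 Fluorescence of labelled PCR fragments separated by capillary electrophoresis gives reporter mRNA levels. HepG2 with transfected cis-regulated reporter units, 24 h exposure; DMSO serves as baseline for bidirectional curve fits.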

[6] = ATG_AP_2_CIS: Attagene CIS-FACTORIAL HepG2 Assay for human Activator Protein 2 (AP-2) (AID 2282932); conditions: HepG2 AP-2 cis-reporter, Attagene transcription factor profiling; actives raise or lower the signal
Method in brief: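 HepG2, transient MRTU transfection, cis-regulated reporters; 24 h compound exposure; RNA isolated, RT-PCR, 6-FAM labelling, HpaI digest, CE fluorescence. DMSO = negative control/baseline, bidirectional fit.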

[7] = ATG_BRE_CIS: Attagene CIS-FACTORIAL HepG2 Assay for human Bone Morphogenetic Protein (BMP) Response Element (BRE) (AID 2282933); conditions: HepG2 BMP response element reporter, Attagene transcription factor profiling; actives raise or lower the signal
Method in brief: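 Endogenous transcription factor activity read in transiently transfected HepG2 cells after 24 h chemical exposure. Bidirectional curve fitting against DMSO; readout is reporter transcript level by RT-PCR with capillary electrophoresis of labelled products.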

[8] = molecular target: Retinoic acid receptor alpha (Homo sapiens) (UniProt P10276); assay: ATG_DR5_RAR_CIS: Attagene CIS-FACTORIAL HepG2 Assay for human Retinoic Acid Receptor Alpha (RARE), DR5 submotif (AID 2282934); conditions: HepG2 Attagene cis-factorial RARE DR5 reporter, mRNA; actives raise or lower the signal;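 for AC50: reporter responds to endogenous RAR alpha beta and gamma in HepG2 not RARA alone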
Sequence of Retinoic acid receptor alpha (Homo sapiens) (P10276 whole entry, looked up): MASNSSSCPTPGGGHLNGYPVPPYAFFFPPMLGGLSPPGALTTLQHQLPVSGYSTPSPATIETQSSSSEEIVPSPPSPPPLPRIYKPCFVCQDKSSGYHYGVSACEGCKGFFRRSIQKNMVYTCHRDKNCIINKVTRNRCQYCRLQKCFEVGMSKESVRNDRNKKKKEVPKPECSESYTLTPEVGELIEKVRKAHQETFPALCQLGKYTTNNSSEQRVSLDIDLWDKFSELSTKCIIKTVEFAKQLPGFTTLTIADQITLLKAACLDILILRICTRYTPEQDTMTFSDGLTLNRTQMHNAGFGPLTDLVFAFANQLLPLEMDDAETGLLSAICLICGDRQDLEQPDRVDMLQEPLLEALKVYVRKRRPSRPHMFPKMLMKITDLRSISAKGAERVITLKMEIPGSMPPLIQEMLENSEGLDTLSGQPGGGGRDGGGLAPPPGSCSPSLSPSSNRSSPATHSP
Method in brief: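 Reporter transcripts from a DR5-regulated unit, measured via RT-PCR plus capillary electrophoresis, reflect endogenous RAR activity in transiently transfected human HepG2 liver cells. Exposure lasted 24 h; gain or loss of signal scored against DMSO.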

[9] = molecular target: Transcription factor E2F1 (Homo sapiens) (UniProt Q01094); assay: ATG_E2F_CIS: Attagene CIS-FACTORIAL HepG2 Assay for human E2F Transcription Factor 1 (AID 2282935); conditions: HepG2 Attagene cis-reporter, E2F reporter RNA transcripts; actives raise or lower the signal
Sequence of Transcription factor E2F1 (Homo sapiens) (Q01094 whole entry, looked up): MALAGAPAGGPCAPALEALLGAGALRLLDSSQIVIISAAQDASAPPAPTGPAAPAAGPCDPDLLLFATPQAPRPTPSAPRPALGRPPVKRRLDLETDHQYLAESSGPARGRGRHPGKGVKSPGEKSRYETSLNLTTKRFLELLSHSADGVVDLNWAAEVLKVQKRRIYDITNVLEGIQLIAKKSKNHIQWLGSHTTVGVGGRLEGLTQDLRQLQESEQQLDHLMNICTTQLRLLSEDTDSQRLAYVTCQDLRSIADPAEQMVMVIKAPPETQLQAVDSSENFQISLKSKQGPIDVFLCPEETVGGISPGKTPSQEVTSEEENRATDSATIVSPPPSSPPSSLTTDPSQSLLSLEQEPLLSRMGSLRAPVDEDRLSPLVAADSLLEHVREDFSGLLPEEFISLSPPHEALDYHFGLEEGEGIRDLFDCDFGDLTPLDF
Method in brief: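 Cis-element reporter mRNA induction in transiently transfected HepG2, 24 h exposure. Activity fitted in both directions relative to DMSO negative control.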

[10] = ATG_E_Box_CIS: Attagene CIS-FACTORIAL HepG2 Assay for human Enhancer Box (E-box) (AID 2282936); conditions: HepG2 E-box cis-reporter transcription, actives raise or lower the signal
Method in brief: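 Cells: HepG2 (human liver), transient MRTU transfection. Exposure 24 h. RNA → oligo(dT) RT → PCR → 6-FAM label → HpaI → CE. Activity fitted both directions relative to DMSO.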

[11] = ATG_M_61_CIS: Attagene CIS-FACTORIAL HepG2 Assay for M61 Transcription Factor (Internal Marker) (AID 2282937); conditions: HepG2 Attagene CIS-FACTORIAL M61 internal marker reporter; actives raise or lower the signal
Method in brief: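 This endpoint serves as an internal background control within a multiplexed HepG2 cis-reporter panel. Cells are exposed for 24 h; reporter mRNA is amplified, fluorescently labelled and sized by capillary electrophoresis, with DMSO as negative control.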

[12] = ATG_EGR_CIS: Attagene CIS-FACTORIAL HepG2 Assay for human Early Growth Response 1 (EGR1) (AID 2282938); conditions: HepG2 Attagene CIS-FACTORIAL EGR reporter mRNA; actives raise or lower the signal
Method in brief: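 HepG2, transient MRTU transfection (cis promoters), 24 h compound. RNA → RT (oligo-dT) → PCR → 6-FAM labelling → HpaI cut → CE fluorescence. Bidirectional fit, DMSO baseline.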

[13] = ATG_M_19_CIS: Attagene CIS-FACTORIAL HepG2 Assay for M19 Transcription Factor (Internal Marker) (AID 2282939); conditions: HepG2 Attagene CIS-FACTORIAL M19 internal marker reporter; actives raise or lower the signal
Method in brief: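 Internal marker readout, fitted in both directions against DMSO, from HepG2 cells carrying transfected cis-element reporter constructs; RT-PCR and capillary electrophoresis of reporter mRNA after 24 h exposure.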

[14] = ATG_Ets_CIS: Attagene CIS-FACTORIAL HepG2 Assay for human Erythroblast Transformation Specific (ETS) (AID 2282941); conditions: HepG2 ETS cis-reporter transcription, actives raise or lower the signal
Method in brief: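 After transient cis-reporter transfection, HepG2 cells receive test chemical for 24 h. Reporter mRNA levels, measured by RT-PCR and capillary electrophoresis fluorescence, are analysed bidirectionally relative to the DMSO baseline.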

[15] = ATG_FoxO_CIS: Attagene CIS-FACTORIAL HepG2 Assay for human Forkhead box O (FoxO) (AID 2282943); conditions: HepG2 Attagene cis-reporter, FoxO element, mRNA; actives raise or lower the signal
Method in brief: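 Endogenous transcription factor activity read from multiplexed cis-promoter reporter transcripts in transiently transfected HepG2, 24 h after dosing. Reporter RNA measured via RT-PCR plus capillary electrophoresis of FAM-labeled products; gain or loss relative to DMSO.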

[16] = ATG_GATA_CIS: Attagene CIS-FACTORIAL HepG2 Assay for human GATA Binding Protein (AID 2282944); conditions: HepG2 GATA cis-element reporter, Attagene multiplex mRNA; actives raise or lower the signal
Method in brief: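 Reporter transcripts from a GATA cis-regulated unit, among multiplexed reporters in transfected HepG2 cells, were measured by RT-PCR with capillary electrophoresis after 24 h dosing. Induction or loss scored relative to DMSO.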

[17] = ATG_GLI_CIS: Attagene CIS-FACTORIAL HepG2 Assay for human Zinc Finger Protein GLI1 (AID 2282945); conditions: HepG2, Attagene cis-factorial reporter mRNA, GLI element; actives raise or lower the signal
Method in brief: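 Bidirectional curve fits relative to DMSO, using reporter mRNA levels from RT-PCR plus capillary electrophoresis. Cells were HepG2 transiently carrying cis-regulated reporter constructs, harvested 24 h after dosing.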

[18] = molecular target: Bile acid receptor (Homo sapiens) (UniProt Q96RI1); assay: ATG_IR1_CIS: Attagene CIS-FACTORIAL HepG2 Assay for human Nuclear Receptor Subfamily 1 Group H Member 4 (NR1H4), IR1 submotif (AID 2282946); conditions: IR1 reporter transcription, actives raise or lower the signal
Sequence of Bile acid receptor (Homo sapiens) (Q96RI1 whole entry, looked up, the tested form may be a part): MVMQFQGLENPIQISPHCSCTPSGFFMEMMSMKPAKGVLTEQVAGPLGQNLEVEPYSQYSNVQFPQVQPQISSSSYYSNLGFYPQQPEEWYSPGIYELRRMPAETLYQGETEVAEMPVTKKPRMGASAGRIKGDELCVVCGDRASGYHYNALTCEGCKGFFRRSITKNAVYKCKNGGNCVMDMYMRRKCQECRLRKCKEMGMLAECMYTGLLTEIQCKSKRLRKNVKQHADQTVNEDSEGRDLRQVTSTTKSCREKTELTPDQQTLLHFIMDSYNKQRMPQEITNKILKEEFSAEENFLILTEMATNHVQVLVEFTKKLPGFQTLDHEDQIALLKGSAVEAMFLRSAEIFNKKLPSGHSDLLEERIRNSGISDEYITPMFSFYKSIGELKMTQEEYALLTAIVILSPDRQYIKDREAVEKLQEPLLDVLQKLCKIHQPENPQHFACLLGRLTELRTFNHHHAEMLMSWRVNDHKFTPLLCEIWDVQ
Method in brief: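 Cells (human HepG2) carry transiently transfected cis-promoter reporter transcription units. Compounds are incubated 24 h, total RNA is reverse-transcribed and amplified, and labelled fragments are resolved by capillary electrophoresis. Curves use DMSO as baseline.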

[19] = ATG_ERE_CIS: Attagene CIS-FACTORIAL HepG2 Assay for Estrogen Response Element (ERE) (AID 2282940); conditions: HepG2 ERE cis-reporter, Attagene RNA transcript; actives raise or lower the signal
Method in brief: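 After 24 h compound treatment, RNA from transfected HepG2 cells was reverse-transcribed, reporter cDNA PCR-amplified, FAM-labelled, HpaI-cut and resolved by capillary electrophoresis. ERE-driven cis reporter transcripts reflect endogenous factors; gain or loss scored against DMSO.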

[20] = molecular target: Hepatocyte nuclear factor 3-beta (Homo sapiens) (UniProt Q9Y261); assay: ATG_FoxA2_CIS: Attagene CIS-FACTORIAL HepG2 Assay for human Forkhead box A2 (FOXA2) (AID 2282942); conditions: HepG2 cis-reporter transcription factor activity, 24 h; actives raise or lower the signal
Sequence of Hepatocyte nuclear factor 3-beta (Homo sapiens) (Q9Y261 whole entry, looked up): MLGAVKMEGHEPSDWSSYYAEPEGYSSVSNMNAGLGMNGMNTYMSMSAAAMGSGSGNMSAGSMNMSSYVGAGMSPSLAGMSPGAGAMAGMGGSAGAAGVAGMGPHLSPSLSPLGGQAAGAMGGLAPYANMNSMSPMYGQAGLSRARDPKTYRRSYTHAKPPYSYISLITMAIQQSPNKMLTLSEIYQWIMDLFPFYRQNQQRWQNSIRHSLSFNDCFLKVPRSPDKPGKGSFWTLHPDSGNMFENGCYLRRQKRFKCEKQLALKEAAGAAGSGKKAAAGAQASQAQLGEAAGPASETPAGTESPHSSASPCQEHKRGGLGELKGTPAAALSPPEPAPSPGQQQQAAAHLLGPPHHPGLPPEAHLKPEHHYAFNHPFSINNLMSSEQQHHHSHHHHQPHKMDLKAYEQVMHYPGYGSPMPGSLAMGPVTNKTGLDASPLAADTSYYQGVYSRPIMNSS
Method in brief: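 Cells: HepG2, transient multiplex reporter transfection. Exposure 24 h. Detection: reporter-specific RT-PCR, fluorescent labelling, restriction digest, capillary electrophoresis. Analysis: bidirectional curve fit, DMSO as negative control.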

Measured: AC50

O=c1[nH]c(=O)[nH]c(=O)[nH]1
not listed: [18] | [19] | [20]
inactive: all other assays above

C[C@@H](Oc1ccc(Cl)cc1Cl)C(=O)O
not listed: [19] | [20]
inactive: all other assays above

N#CN=C(N)N
not listed: [14]
inactive: all other assays above

CC(C)(C)CC(C)(C)c1ccc(O)cc1
active: [2] 17.1 µM and 18 µM | [3] 14.4 µM | [5] 19.4 µM | [10] 8.06 µM | [18] 16.3 µM
inactive: [1] | [2] | [3] | [5] | [6] | [7] | [9] | [10] | [11] | [12] | [14] | [20] | [15] | [16] | [17] | [18]

CC(C)(C)c1cc(O)ccc1O
active: [1] 79.7 µM | [2] 64.7 µM | [3] 24.9 µM | [4] 1.85 µM | [5] 66.7 µM | [7] 19.8 µM | [9] 66.5 µM | [12] 120 µM
not listed: [16] | [20]
inactive: all other assays above

COc1cccc(C=O)c1
not listed: [18]
inactive: all other assays above

CN(C)P(=O)(N(C)C)N(C)C
inactive: all assays above

CCCCCCCCc1ccc(O)cc1
active: [3] 11.2 µM | [5] 18.7 µM
inactive: [1] | [2] | [3] | [4] | [5] | [6] | [7] | [8] | [9] | [10] | [11] | [12] | [13] | [14] | [20] | [15] | [16] | [17]

C=CC#N
active: [19] 71.5 µM
not listed: [14] | [18]
inactive: all other assays above

COP(=S)(OC)Oc1cc(Cl)c(Cl)cc1Cl
active: [4] 11.3 µM | [5] 41.8 µM | [7] 64.5 µM | [19] 75.6 µM
not listed: [13] | [18]
inactive: all other assays above

c1ccc(N=NNc2ccccc2)cc1
active: [3] 115 µM | [4] 5.92 µM | [5] 80 µM | [7] 123 µM | [12] 83.5 µM | [19] 26.3 µM | [17] 163 µM
not listed: [16] | [18] | [20]
inactive: all other assays above

O=C(O)C(F)(F)C(F)(F)C(F)(F)C(F)(F)C(F)(F)C(F)(F)C(F)(F)C(F)(F)C(F)(F)C(F)(F)F
inactive: [1] | [4] | [5] | [6] | [8] | [9] | [10] | [11] | [14] | [20] | [15] | [16] | [17] | [18]
active: [1] 172 µM | [2] 50.4 µM and 31.3 µM | [3] 24.6 µM and 13.1 µM | [5] 23.9 µM | [6] 55.8 µM | [8] 129 µM | [10] 54.5 µM | [11] 76.2 µM | [12] 24.7 µM and 14.8 µM | [16] 148 µM | [17] 174 µM

CCC(C)c1cccc(C(C)CC)c1O (configuration not stated)
not listed: [16]
inactive: all other assays above

N#CCc1ccc(Cl)cc1
not listed: [19] | [20]
inactive: all other assays above
